Screening data: PubChem, National Center for Advancing Translational Sciences (NCATS)
Shown are actives, neighbours in structure and some others; about 19% of the full set was active somewhere.
TDP1 cell CPT: qHTS for Inhibitors of human tyrosyl-DNA phosphodiesterase 1 (TDP1): qHTS in cells in presence of CPT | chicken DT40 Tdp1-/-;hTDP1 cells + 20 nM CPT, ATP luminescence, 48 h | 420,000 tested, 12% active | AID 686979, 2013 | Potency, µM (series often up to 46.2 µM), for inactives: at the highest dose activity change, negative = growth inhibition, hits mostly inhibitors; also: potency is read from the fitted curve at half-maximal effect; nearly all actives have a fitted effect of over 55% in size
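Chicken DT40 Tdp1-/- cells stably complemented with human TDP1 were seeded at 400 cells/well in medium containing 20 nM camptothecin, exposed to pin-transferred compounds, and grown at 37 °C for at least 48 hr. Viability was read as ATP luminescence.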
HT1080-NT tox: qHTS for induction of synthetic lethality in tumor cells producing 2HG: qHTS for the HT-1080-NT fibrosarcoma cell line. HT-1080-NT fibrosarcoma viability, CellTiter-Glo ATP luminescence, 48 h. Potency, µM (titrated, usually from 46.1 µM), for the others: top-dose activity, negative = less viability, hits mostly cytotoxic. 360,000 tested, 1.6% active. AID 686970, 2013;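 also: NT is the 2HG producing partner of a matched IDH1 knockdown line; potency is read from the fitted curve at half-maximal effect; 0% = DMSO-treated cells and -100% = media-only wells without cells; nearly all actives have a fitted effect of over 55% in size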
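750 cells/well, RPMI + 5% FBS; 2 h settle, compound pin-transfer, 48 h at 37 degrees C. CellTiter-Glo 10 min RT, luminescence. Normalized to DMSO and media-only wells.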
DT40 TDP1 no CPT: qHTS for Inhibitors of human tyrosyl-DNA phosphodiesterase 1 (TDP1): qHTS in cells in absence of CPT; DT40 Tdp1-/- hTDP1 cells, no CPT, ATP luminescence, 48 h; Potency, µM (doses to about 46.2 µM), for the others: at the highest dose activity change, negative = growth inhibition, usual class: inhibitors; 420,000 tested, 15% active; also: potency is read from the fitted curve at half-maximal effect; nearly all actives have a fitted effect of over 55% in size
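Camptothecin absent (DMSO only). Human TDP1-complemented DT40 knockout cells, 400 cells/well, 37 °C for minimum 48 hr; ATP measured via CellTiter-Glo, 30 min dark incubation, luminescence.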
IL1B secr inh: qHTS for Inhibitors of Inflammasome Signaling: IL-1-beta AlphaLISA Primary Screen; 360,000 tested, 4.7% active; THP-1 LPS/ATP IL-1B secretion, AlphaLISA, 16 h; stronger effect = lower value; activity change, % at 57.5 µM; AID 743279, 2014; in the data active = activity change below about -50%; inconclusive = mostly about -30% to -49%
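Secreted IL-1B measured by AlphaLISA bead assay after 16 h compound exposure of THP-1 cells; compounds (final up to 57.5 uM) added 1 h before LPS (250 ng/mL) and ATP (1.25 mM) stimulation; lower signal means less secretion.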
HT1080 IDH1KD tx: qHTS for induction of synthetic lethality in tumor cells producing 2HG: qHTS for the HT-1080-IDH1KD cell line. HT-1080 IDH1 knockdown viability, ATP luminescence, 48 h. Potency, µM (top dose mostly 46.1 µM), for the others: at the top dose activity, negative = toxicity, most hits filed as cytotoxic. 360,000 tested, 2% active. AID 686971, 2013;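 also: potency is read from the fitted curve at half-maximal effect; 0% = DMSO wells and -100% = cell-free medium wells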
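CellTiter-Glo luminescence after 48 h compound exposure at 37 degrees C of IDH1-knockdown HT-1080 cells in 5% FBS RPMI. %Activity scaled between DMSO wells and cell-free media wells, with curves fitted and assigned curve classes.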
Active calls of the source: *; u = inconclusive; x = no result shown; [ ] = remark or other dose. Unless noted, calls follow the shape of the dose curve; as a rule, active = well fitted curve in the direction sought with a large enough effect; inconclusive = small, poorly fitted or top-dose-only effect, or another doubt; inactive = no such curve, though single readings can be large; an effect the other way counts as inactive or inconclusive. Unless noted, % is scaled to controls: 0 for no effect and ±100 for the full control effect.

SMILES	TDP1 cell CPT	HT1080-NT tox	DT40 TDP1 no CPT	IL1B secr inh	HT1080 IDH1KD tx
COc1cc(OC)cc(C(=O)NCC(=O)N2CCCCC2)c1	-13%	-3%	3%	19	1%
CCC12C(=Nc3c(Cl)cccc31)C[C@@H]1CCN3C(=O)CCC[C@H]2[C@H]13 (some centres undefined)	u	10%	u	14	7%
Cc1cc(O)c(-c2cc(O)c(C)cc2O)cc1O	5.2µM*	u	3.3µM*	-99*	u
COc1ccccc1NC(=S)N(Cc1ccco1)Cc1cc2cccc(C)c2[nH]c1=O	u	-2%	u	-19	-8%
Cc1cccc(NC(=O)CCNC(=O)c2ccco2)c1	1%	-2%	-11%	-5	-5%
CC1(C)CC(N=Cc2c(O)n(Cc3ccc4c(c3)OCO4)c(=O)c3ccccc23)CC(C)(C)N1	6.5µM*	18µM*	7.3µM*	-107*	7.3µM*
CC(C)(C)NS(=O)(=O)c1ccc(/C=C/C(=O)O)cc1	1%	4%	-7%	5	4%
Cc1ccc(C2Nc3ccccc3C(=O)N2Cc2ccco2)cc1 (centres undefined)	18µM*	u	u	-12	u
COc1ccccc1C(C)Nc1ccc(S(=O)(=O)N2CCN(C)CC2)cc1[N+](=O)[O-] (centres undefined)	u	-9%	u	-16	-14%
CCOc1ccccc1NC(=O)CN1C(=O)COc2ccc(S(=O)(=O)Nc3ccccc3)cc21	16µM*	x	18µM*	x	x
Cc1nn(Cc2ccccc2)c(C)c1NC(=O)CCCn1nc([N+](=O)[O-])cc1C	1%	12%	-15%	39	10%
COc1ccc(C(=O)NCCCNc2nc3cc(C)cc(C)c3cc2C#N)cc1	u	-17%	21µM*	33	3%
COc1ccc(NC(=O)c2cc(-c3ccncc3)nc3ccc(Br)cc23)cc1OC	u	1%	21µM*	-6	3%
COC(=O)[C@H](Cc1ccccc1)NC(=O)N1CCN(c2ccccc2)CC1	-12%	18%	-10%	1	9%
Cn1c(C(=O)N[C@@H](C(=O)O)c2ccccc2)cc2cc(F)ccc21	29%	5%	13%	7	-4%
CC(C)(CC(=O)O)CC(=O)NCc1c(Cl)cccc1Oc1ccccc1	-6%	-4%	-2%	5	2%
C[C@@]12CCC[C@@](C)(C(=O)O)C1CC[C@@]13C[C@@H](NCc4ccccc4)[C@@](C)(CCC12)C3 (some centres undefined)	u	8%	21µM*	0	11%
CCOc1ccc(OCCNC(=O)c2ccc3c(c2)nnn3CC)cc1	-26%	-6%	-8%	20	-6%
CC(=O)Nc1ccc(Nc2c3c4c(cccc4n(C)c2=O)C(=O)c2ccccc2-3)cc1	u	1%	u	-14	-8%
Cc1occc1C(=O)N1CCN(c2ccc([N+](=O)[O-])cc2)CC1	u	0%	u	-4	-4%
Nc1c(C(=O)NCCN2CCOCC2)c2nc3ccccc3nc2n1-c1cccc(F)c1	u	-23%	u	-63*	-23%
CCCCCCN1C[C@H](O)[C@@H](n2cc(-c3ccc(F)cc3)nn2)C[C@@H]1c1ccc(C)cc1	u	-8%	23µM*	-18	-7%
OCc1nc2ccccc2n1CC(O)COc1ccccc1 (centres undefined)	-16%	1%	-15%	-23	5%
CCCc1cc(=O)[nH]c(Nc2ccc(Cl)cc2)n1	u	-21%	16µM*	-76*	u
COC(=O)c1cccn(CC(=O)c2ccc(Cl)cc2Cl)c1=O	20%	8%	-20%	-9	6%
SMILES	TDP1 cell CPT	HT1080-NT tox	DT40 TDP1 no CPT	IL1B secr inh	HT1080 IDH1KD tx
CCCCCOC(=O)Cc1c(O)c2ccccc2n(C)c1=O	16µM*	-4%	16µM*	-20	7%
CCc1ccc2oc(-c3cccc(NC(=O)COc4ccccc4Cl)c3)nc2c1	-6%	x	-24%	x	x
COC(=O)c1[nH]c2ccc(F)cc2c1NC(=O)CCN1CCN(Cc2ccc3c(c2)OCO3)CC1	16µM*	-9%	21µM*	-1	-9%
COCC(C)N=C1NN=C(c2cc(C)n(Cc3ccccc3Cl)c2C)CS1 (centres undefined)	13µM*	-15%	12µM*	u	-22%
O=S(=O)(Nc1ccc(-c2nnc(SCc3ccc(Cl)cc3)o2)cc1)c1ccccc1	u	0%	u	-79*	-1%
O=C1CN(C(=O)c2ccccc2)C(c2ccccc2)c2cc(Cl)ccc2N1 (centres undefined)	5%	-8%	u	5	-20%
c1ccc2c(c1)NCCS2	u	-20%	u	9	-15%
COc1cccc(/C=N/NC(=O)c2cc(-c3ccccn3)nc3ccccc23)c1O	9.2µM*	u	8.2µM*	87	u
Cc1ccc(N(Cc2cc3ccc(C)cc3[nH]c2=O)C(=O)c2cccs2)cc1	-22%	16%	-15%	35	11%
CC(C)c1ccccc1NC(=O)COC(=O)c1cc([N+](=O)[O-])ccc1N1CCOCC1	u	-14%	18µM*	-19	-4%
COc1cc(/C=N/Nc2snc(SC)c2C#N)cc(OC)c1OC	u	u	1.8µM*	-21	4.6µM*
COC(=O)C1C(=O)c2c([nH]c(C(=O)OCC3CCCO3)c2C)CC1C (centres undefined)	16µM*	0%	-30%	-11	-5%
CCN(C(=O)COC(=O)c1ccc(OCc2c(C)noc2C)cc1)c1ccccc1	u	3%	13µM*	-17	-3%
Cc1ccc(S(=O)(=O)N2CCC(=O)N(C(CO)C(C)C)CC2)cc1 (centres undefined)	2%	3%	-5%	-5	8%
